Results filed as inconclusive are left out. Activity calls are given as the source filed them. How the source made its calls: active means hit-call score of the fitted dose curve at least 0.9, where 1 is the maximum; inconclusive means response in the unintended direction; inactive means score below 0.9.
Columns and labels:
[1] = biological target: Cellular tumor antigen p53 (Homo sapiens) (UniProt P04637); assay: TOX21_p53_BLA_p2_ratio: Tox21 HCT-116 p53 Agonism Beta-lactamase Assay, Ratio, Phase 2 (AID 2283592)
How it was run: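 Cleaved-to-uncleaved substrate ratio (460 vs 530 nm) measured in HCT116 cells with an inducible beta-lactamase reporter linked to p53 activity. Compounds incubated 16 h at 37C before 2 h room-temperature CCF4-AM loading.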

[2] = TOX21_p53_BLA_p3_viability: Viability Assessment in the Tox21 HCT-116 p53 Agonism Beta-lactamase Assay, Phase 3 (AID 2283593);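 further: cells exposed to compound for 16 h before reading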
How it was run: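 Cellular ATP was quantified by CellTiter-Glo luminescence, read after 30 min at room temperature. Beforehand, HCT116 cells (4000/well) received compound 5 h post-seeding, 217-fold diluted from DMSO, then incubated 16 h at 37C.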

[3] = biological target: Cellular tumor antigen p53 (Homo sapiens) (UniProt P04637); assay: TOX21_p53_BLA_p3_ratio: Tox21 HCT-116 p53 Agonism Beta-lactamase Assay, Ratio, Phase 3 (AID 2283596)
How it was run: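 Cells were seeded at 4000/well, rested 5 h at 37C, then dosed with DMSO compound solutions (217-fold dilution) for 16 h. CCF4-AM substrate was loaded for 2 h at room temperature, and the 460/530 nm emission ratio was fitted for gain of signal versus DMSO.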

[4] = biological target: Cellular tumor antigen p53 (Homo sapiens) (UniProt P04637); assay: TOX21_p53_BLA_p5_ratio: Tox21 HCT-116 p53 Agonism Beta-lactamase Assay, Ratio, Phase 5 (AID 2283599)
How it was run: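 Beta-lactamase reporter ratio (blue 460 nm over green 530 nm, 405 nm excitation) after 2 h CCF4-AM loading, in HCT-116 cells exposed 16 h at 37 C to compounds pinned at 217-fold dilution. Increases relative to DMSO baseline scored.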

[5] = TOX21_p53_BLA_p5_viability: Viability Assessment in the Tox21 HCT-116 p53 Agonism Beta-lactamase Assay, Phase 5 (AID 2283600)
How it was run: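 Viability is taken from cellular ATP content, measured by luciferase luminescence in the same wells after the beta-lactamase ratio read. Cells are seeded at 4000 per well and exposed to DMSO-dissolved compounds, diluted 217-fold, for 16 h.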

[6] = biological target: Cellular tumor antigen p53 (Homo sapiens) (UniProt P04637); assay: TOX21_p53_BLA_p4_ratio: Tox21 HCT-116 p53 Agonism Beta-lactamase Assay, Ratio, Phase 4 (AID 2283601)
How it was run: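 Signal is the blue/green (460nm/530nm) ratio of cleaved versus uncleaved CCF4-AM substrate, read after 2 h substrate loading. Cells were HCT116 carrying the p53-responsive beta-lactamase reporter, dosed 16 h at 37C, 5% CO2; CellTiter-Glo measured in parallel.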

Measured: outcome

Chain of Cellular tumor antigen p53 (Homo sapiens) (P04637 whole entry, looked up): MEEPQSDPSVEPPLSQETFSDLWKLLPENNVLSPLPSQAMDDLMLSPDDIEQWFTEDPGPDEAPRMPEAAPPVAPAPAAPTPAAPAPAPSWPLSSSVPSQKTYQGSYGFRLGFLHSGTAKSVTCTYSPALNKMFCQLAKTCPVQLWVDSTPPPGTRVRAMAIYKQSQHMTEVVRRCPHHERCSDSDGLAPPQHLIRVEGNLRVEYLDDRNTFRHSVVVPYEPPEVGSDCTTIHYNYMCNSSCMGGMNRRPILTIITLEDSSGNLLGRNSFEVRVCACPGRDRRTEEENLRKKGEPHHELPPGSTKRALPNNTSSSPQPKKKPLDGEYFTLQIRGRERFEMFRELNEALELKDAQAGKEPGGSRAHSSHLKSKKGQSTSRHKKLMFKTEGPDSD

Cc1c(Cl)c(=O)oc2cc(OP(=O)(OCCCl)OCCCl)ccc12
inactive: all assays above

Source: PubChem BioAssay (EPA / NIEHS)
